Inconclusive results are not listed. Active and inactive are the calls of the source. Calls follow the shape of the full dose curve.
Assay: Primary qHTS to identify inhibitors of SARS-CoV-2 cell entry (AID 1645846); also: nearly all actives have a fitted effect of over 45% in size
Conditions: SARS-CoV-2 pseudovirus cell entry assay, luminescence; activity change, negative = inhibition: at 57.1 µM (top of the series) unless noted; series mostly up to 57.1 µM
Procedure, shortened: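 Luminescence readout (Bright-Glo luciferase) 48 h after pseudoparticle addition. HEK293-ACE2 cells, 1500/well; compound pre-incubation 1 h; Normalized to spike PP and bald PP.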
For `Cc1noc(NS(=O)(=O)c2ccc(N)cc2)c1C`, the activity change, negative = inhibition was -11.7%. In the case of `NC(=O)c1ccccc1O`, the activity change, negative = inhibition is reported as 1.57%. With `COc1ccc(-c2cc(=O)c3c(O)cc(O[C@@H]4O[C@H](CO[C@@H]5O[C@@H](C)[C@H](O)[C@@H](O)[C@H]5O)[C@@H](O)[C@H](O)[C@H]4O)cc3o2)cc1O` the “outcome” value was “inactive”. With `CN1C(C(=O)Nc2ccccn2)=C(O)c2sccc2S1(=O)=O` the Potency was “inactive”. With `CC(C)c1ccc2oc3nc(N)c(C(=O)O)cc3c(=O)c2c1` the Potency was “inactive”. For `C[C@@H]1[C@H](O)[C@@H](C)/C=C/C=C\C=C\C=C\C=C\C=C\C=C\[C@H](O[C@@H]2O[C@H](C)[C@@H](O)[C@H](N)[C@@H]2O)C[C@@H]2O[C@](O)(C[C@@H](O)C[C@@H](O)[C@H](O)CC[C@@H](O)C[C@@H](O)CC(=O)O[C@H]1C)C[C@H](O)[C@H]2C(=O)O` (stereo in doubt), the “outcome” value was “inactive”. For `O=c1cc(O)c(Cl)c[nH]1`, the “outcome” value was “inactive”. For `CCCC(O)C(CC)CO` (centres undefined), the “outcome” value was “inactive”. Work on `CCOc1ccc(NC(=O)CC(C)O)cc1` (centres undefined) yielded an activity change, negative = inhibition of -25.9%. In the case of `CC(=O)N1CCN(c2ccc(OC[C@H]3CO[C@](Cn4ccnc4)(c4ccc(Cl)cc4Cl)O3)cc2)CC1`, the Potency is reported as 15.8 µM (active). Compound `Cc1cccc(C)c1NC(=O)c1cc(S(N)(=O)=O)c(Cl)cc1O` has an activity change, negative = inhibition of -7.8%. `Cc1ccc(Cl)c(Nc2ccccc2C(=O)O)c1Cl` gave an activity change, negative = inhibition of -1.76%. Work on `COc1cc(OC)c(C(=O)CCCN2CCCC2)c(OC)c1` yielded an activity change, negative = inhibition of -26.6%. With `Cc1cc(C)nc(NS(=O)(=O)c2ccc(N)cc2)n1` the “outcome” value was “inactive”. `Cc1ccsc1/C=C/C1=NCCCN1C` showed an activity change, negative = inhibition of -11.3%. For `CC(C)(C)NCC(O)COc1ccccc1OCC1CCCO1` (centres undefined), the activity change, negative = inhibition was 4.08%. `CC(C(=O)O)c1cccc(Oc2ccccc2)c1` (centres undefined) showed an activity change, negative = inhibition of -1.5%. With `COc1ccc(NS(=O)(=O)c2ccc(N)cc2)nn1` the “outcome” value was “inactive”. In the case of `CCCCCCCCCCCCCCCCCC(=O)OCC(O)CO` (centres undefined), the “outcome” value is reported as “inactive”.

Assay: VSVG counterscreen qHTS to identify inhibitors of SARS-CoV-2 cell entry (AID 1645847); also: nearly all actives have a fitted effect of over 65% in size
Conditions: VSV-G pseudotyped particle entry, luciferase; series mostly up to 57.2 µM; activity change, negative = inhibition: at the top concentration
Procedure, shortened: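 HEK293-ACE2 cells (Expi293F stably expressing human ACE2) were pretreated with compound for 1 h at 37 °C, then infected with MLV-based VSV-G pseudotyped particles for 48 h. Luciferase luminescence was normalized to VSV-G PP and bald PP wells.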
With `CCOc1ccc2nc3cc(N)ccc3c(N)c2c1` the Potency was 21.5 µM (active). With `O=C1CN(/N=C/c2ccc([N+](=O)[O-])o2)C(=O)N1` the Potency was 1.92 µM (active). In the case of `Oc1ccc(Cl)c2cccnc12`, the Potency is reported as 3.04 µM (active). In the case of `C[n+]1c2cc(N)ccc2cc2ccc(N)cc21` (tested in a mixture with another compound), the Potency is reported as 4.29 µM (active). For `Cc1ccc(Nc2nccc(N(C)c3ccc4c(C)n(C)nc4c3)n2)cc1S(N)(=O)=O`, the Potency was 12.1 µM (active).

From PubChem BioAssay (NCATS)
Potency is read from the fitted curve at half-maximal effect.
